# This is a sample that favours compounds with a hit; in the whole collection about 3.1% have one here.
# Rtt109 Vps75: C. albicans Rtt109 histone acetyltransferase inhibition | 330,000 tested, 0.16% active | purified Rtt109/Vps75, ThioGlo CoA-SH fluorescence, 4 h | inhibition, % at 34.9 µM;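 active = inhibition of at least 50% in every replicate; inconclusive = best replicate reaches 50% inhibition but some replicates fall short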
# Target sequence (Q5AAJ8 whole entry, looked up): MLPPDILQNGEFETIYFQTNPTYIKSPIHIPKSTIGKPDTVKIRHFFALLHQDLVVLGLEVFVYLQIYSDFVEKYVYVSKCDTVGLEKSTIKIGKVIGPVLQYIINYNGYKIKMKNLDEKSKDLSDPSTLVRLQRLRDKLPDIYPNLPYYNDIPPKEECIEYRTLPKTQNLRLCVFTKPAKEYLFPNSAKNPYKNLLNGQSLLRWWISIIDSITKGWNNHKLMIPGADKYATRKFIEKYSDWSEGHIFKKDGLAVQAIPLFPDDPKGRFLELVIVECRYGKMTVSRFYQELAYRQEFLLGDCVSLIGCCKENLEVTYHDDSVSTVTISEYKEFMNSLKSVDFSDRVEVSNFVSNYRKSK
# esBAF inh: inhibitors of esBAF chromatin remodeling in mouse ES cells | Bmi1-luciferase knock-in reporter, 24 h; 100% = twice the neutral-well signal | reporter increase, % at 12.5 µM | 350,000 tested, 2% active | AID 602393; in the data active = activation above about 40%; inconclusive = no clear call, values can overlap the other calls;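 also: 0% = median of the plate's neutral control wells and 100% = double that signal; a rise in the Bmi1 reporter signal indicates esBAF inhibition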
# MITF TRPM1 HTS: increases MITF-driven TRPM1 promoter luciferase signal | activation, % at 12.5 µM | 300,000 tested, 0.75% active | SK-MEL-5 TRPM1-promoter luciferase, 24 h; % of positive control, neutral wells = 0 | AID 588334;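 active = mean activation of at least 80% with every replicate also reaching 80%; inconclusive = mean reaches 80% but some replicate falls short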;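 also: 0% = neutral control wells and 100% = parthenolide positive control wells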
# C2C12 statin: suppressors of simvastatin-induced myotoxicity in C2C12 myotubes; ATP luminescence, 48 h; scaled: DMSO 0, geranylgeraniol control 100; 330,000 tested, 0.78% active; AID 602340; rescue of ATP level, % at 7.49 µM;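 active = mean ATP rescue above about 67%, or every replicate alone reaching that limit, limit read from the data, passing the limit was not always enough; inconclusive = no clear call, values can overlap the other calls; inactive = mean under the limit and some replicate under it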;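 also: myotubes were challenged with 10 µM simvastatin during compound exposure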
# Wnt act: activators of Wnt/beta-catenin signaling; activation, % at 9.35 µM; 300,000 tested, 1.2% active; AID 743398; Wnt/beta-catenin reporter cell assay, activator, plate reader; in the data active = activation above about 30%, passing the limit was not always enough; inconclusive = no clear call, values can overlap the other calls;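 also: 0% = neutral control wells and 100% = positive control wells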
# An asterisk follows results filed as active; ? = inconclusive; · = not tested or not shown.
SMILES,Rtt109 Vps75,esBAF inh,MITF TRPM1 HTS,C2C12 statin,Wnt act
COc1cc(SC)ccc1C(=O)Nc1cccc(C)n1,4.9,45.0*,101.0*,3.5,19.4
CCS(=O)(=O)N[C@H]1CC[C@H](CC(=O)N2CCCCC2)O[C@H]1CO,·,7.9,·,-13.2,·
O=C(NCCCCNC(=O)c1ccc(Cl)s1)c1ccc(Cl)s1,11.6,-14.8,-1.6,108.4*,·
COCC(=O)Nc1nnc(-c2ccc(C(C)(C)C)cc2)s1,5.8,-18.0,90.6*,-34.9,0.9
COc1cc(SC)ccc1C(=O)Nc1ccc(C)cc1,-1.1,·,14.4,·,50.2*
CN1c2ccc(-c3ccccc3F)cc2[C@H]2[C@H](CCN2C(=O)CN2CCOCC2)[C@@H]1CO,·,17.7,·,-7.6,·
Cc1ccc(SCC(=O)NC(=O)NCCC(C)C)c(C)c1,1.4,·,6.9,·,41.5*
O=C(C[C@@H]1C=C[C@H](NC(=O)C2CCC2)[C@H](CO)O1)NCCCN1CCOCC1,·,-5.7,·,-3.1,·
CCn1c(C)nc2cc(C(=O)N/N=C/c3ccccc3C)ccc21,9.3,29.9,31.3,-8.7,5.3
CC(C)(Oc1ccc(Cl)cc1)C(=O)NCc1ccncc1,0.5,11.4,5.3,3.3,-2.3
CCOC(=O)CSc1nc2cc(C)ccc2cc1C#N,-5.0,44.3*,39.8,7.5,49.3*
C[C@H](CO)N1C[C@H](C)[C@@H](CN(C)S(=O)(=O)c2ccc(Cl)cc2)Oc2c(NC(=O)Nc3ccc(C(F)(F)F)cc3)cccc2C1=O,·,4.0,·,102.5*,·
CC1CCc2c(C(=O)Nc3ccccn3)csc2C1 (stereo not given),0.3,·,74.8,·,52.4*
COc1ccc2cc(C#N)c(SCC(=O)Nc3nonc3C)nc2c1,2.9,39.6,20.1,-10.0,22.8
COc1ccc(OCc2cc(C(=O)N(C)Cc3nnc(C)o3)no2)c(Cl)c1,-6.8,?,33.7,17.4,23.8
CCSc1ccc(-c2cccc([N+](=O)[O-])c2)nn1,0.5,49.5*,74.9,10.4,27.8
O=C(Nc1ccc(-c2ccccc2)cc1)[C@H]1[C@H](CO)[C@H]2Cn3c(cccc3=O)[C@@H]1N2Cc1ccncc1,·,3.4,·,27.9,·
CCc1nnc(NS(=O)(=O)c2ccc(NC(=O)c3ccc(Cl)cc3)cc2)s1,1.1,·,0.7,·,3.3
Fc1ccc(-c2csc(Nc3ccccn3)n2)cc1,-1.3,31.6,·,154.1*,17.6
COc1ccc(NC(=O)/C=C/c2ccccc2)cn1,-0.9,42.2*,121.8*,-0.5,·
CC(=C/c1ccccc1)/C=N/NC(=O)c1cnccn1,1.1,31.9,·,-9.8,26.1
Cc1nc(-c2cccc(S(=O)(=O)N3CC(C)OC(C)C3)c2)cs1 (stereo not given),-4.6,-1.0,-9.6,115.1*,-0.6
C[C@H](O)C#Cc1cnc2c(c1)C(=O)N([C@@H](C)CO)C[C@H](C)[C@@H](CN(C)CC1CCCC1)O2,·,-4.7,·,-2.8,·
C[C@H]1CN([C@@H](C)CO)S(=O)(=O)c2ccc(-c3cccnc3)cc2O[C@@H]1CN(C)C(=O)CC1CC1,·,-3.2,·,10.8,·
O=C(C[C@H]1C[C@H]2c3cc(NC(=O)Cc4ccncc4)ccc3O[C@H]2[C@H](CO)O1)NCc1cc(F)ccc1F,·,15.1,·,7.4,·
SMILES,Rtt109 Vps75,esBAF inh,MITF TRPM1 HTS,C2C12 statin,Wnt act
Oc1[nH]c2ccccc2c1N=Nc1ccccc1,6.8,52.4*,20.4,·,28.4
C=CCNC(=O)c1ccc(-c2ccc([N+](=O)[O-])cc2)o1,4.9,-0.5,15.6,7.2,5.5
COc1ccc(OC)c(-c2cc(C(=O)NCCCn3ccnc3)no2)c1,8.6,-6.0,1.7,160.9*,·
Clc1ccc2nc(CSCc3ccccc3)cn2c1,0.1,·,51.0,·,67.0*
COc1ccc(C(=O)CNc2ccccc2CO)cc1,0.0,·,51.7,·,0.9
CO[C@H]1CN(C)C(=O)c2ccc(NC(=O)Nc3cc(F)ccc3F)cc2OC[C@@H](C)NC[C@H]1C,·,-4.2,·,-164.9,·
O=C(CCN1CCCCC1)N[C@@H]1CC[C@H](CCNS(=O)(=O)c2ccc(Cl)cc2)O[C@@H]1CO,·,1.1,·,5.5,·
O=C(NCc1ccccc1)C1Nc2ccc(OC(F)(F)F)cc2C2C=CCC12 (stereo not given),13.9,-1.8,-10.3,21.1,-5.4

# High-throughput results (PubChem BioAssay)
